From PubChem BioAssay
Compounds with a hit are over-represented: about 3.1% of the library has one in this group of screens.
EPAC2 antag: Validation qHTS for antagonist of cAMP-regulated guanine nucleotide exchange factor 4 (EPAC2) | Rap guanine nucleotide exchange factor 4 (Homo sapiens), Q8WZA2 | EPAC2 Rap1B BODIPY-GDP exchange, fluorescence | Potency, µM (doses to about 112 µM), for inactives: at the highest dose activity, negative = inhibition, actives largely listed as inhibitors | 1.7% of 16,000 active | AID 1645886, 2021;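 also: 100% = activation by cAMP agonist control; nearly all actives have a fitted effect of over 40% in size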
Target sequence (Q8WZA2 whole entry, looked up): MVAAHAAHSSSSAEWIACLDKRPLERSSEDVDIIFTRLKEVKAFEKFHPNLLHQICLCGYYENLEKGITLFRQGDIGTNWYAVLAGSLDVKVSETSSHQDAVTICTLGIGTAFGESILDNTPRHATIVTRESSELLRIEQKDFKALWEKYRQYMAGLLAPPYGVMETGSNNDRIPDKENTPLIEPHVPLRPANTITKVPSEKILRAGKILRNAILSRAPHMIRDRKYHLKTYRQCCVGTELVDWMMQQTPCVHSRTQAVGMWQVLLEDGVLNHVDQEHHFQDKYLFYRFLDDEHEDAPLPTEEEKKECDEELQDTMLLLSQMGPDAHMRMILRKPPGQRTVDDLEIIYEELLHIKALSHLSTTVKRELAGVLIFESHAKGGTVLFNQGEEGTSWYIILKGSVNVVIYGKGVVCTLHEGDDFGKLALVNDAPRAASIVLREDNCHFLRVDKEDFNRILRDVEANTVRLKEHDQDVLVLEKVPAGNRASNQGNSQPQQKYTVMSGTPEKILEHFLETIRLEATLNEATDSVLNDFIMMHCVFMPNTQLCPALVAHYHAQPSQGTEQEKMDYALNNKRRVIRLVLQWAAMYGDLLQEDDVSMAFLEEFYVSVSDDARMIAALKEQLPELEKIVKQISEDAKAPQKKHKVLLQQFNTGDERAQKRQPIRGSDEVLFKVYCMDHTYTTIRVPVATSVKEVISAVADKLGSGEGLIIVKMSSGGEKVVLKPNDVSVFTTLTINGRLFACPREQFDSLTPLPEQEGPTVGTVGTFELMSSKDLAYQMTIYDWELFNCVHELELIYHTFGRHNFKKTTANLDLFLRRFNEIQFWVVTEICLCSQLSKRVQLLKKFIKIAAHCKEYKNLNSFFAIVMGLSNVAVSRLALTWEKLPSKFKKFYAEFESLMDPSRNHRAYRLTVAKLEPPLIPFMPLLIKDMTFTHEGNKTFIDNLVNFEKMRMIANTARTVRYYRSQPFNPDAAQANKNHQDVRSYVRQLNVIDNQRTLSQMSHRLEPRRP
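Normalized against a 6.5 mM cAMP agonist control, compounds were tested on 100 nM EPAC2 exchanging Rap1B-bound BODIPY-GDP (250 nM) for 50 uM GDP. Fluorescence drop (ex 480, em 540 nm) was tracked at room temperature over 30 min at 5-min intervals.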
EPAC1 agonist: Validation qHTS for agonist of cAMP-regulated guanine nucleotide exchange factor 3 (EPAC1); Potency, µM, for inactives: max response, positive = active, actives largely listed as activators; EPAC1 Rap1b BODIPY-GDP exchange, fluorescence; Rap guanine nucleotide exchange factor 3 (Homo sapiens), O95398; 1% of 16,000 active; also: nearly all actives have a fitted effect of over 70% in size
Active calls of the source: *; i = inactive; ? = inconclusive; ! = repeats disagree; [ ] = remark or other dose. Calls follow the shape of the dose curve; as a rule, active = well fitted curve in the direction sought with a large enough effect; inconclusive = small, poorly fitted or top-dose-only effect, or another doubt; inactive = no such curve, though single readings can be large; an effect the other way counts as inactive or inconclusive. Unless noted, % is scaled to controls: 0 for no effect and ±100 for the full control effect; potency is read from the fitted curve at half-maximal effect.

SMILES | EPAC2 antag | EPAC1 agonist
COCCn1c(=O)cnc2cnc(Oc3cccc(Cl)c3)nc21 | -9.6% | -13.7%
Cc1nc(C)c(C(=O)NCc2nc(-c3cccc(NC(=O)c4ccccn4)c3)oc2C)s1 | -16.8% | -1.6%
O=c1c(O)c(-c2ccccc2)oc2cc(O)cc(O)c12 | ? | 6.0%
CCCCN(CCC#N)c1ccc(/C=C/c2ccnc3ccccc23)cc1 | 18.4% | 100µM*
CCC(C)(C)C(=O)OC1CC(C)C=C2C=CC(C)C(CCC3CC(O)CC(=O)O3)C21 (stereo unspecified) | i | 5.7%
Cc1ccc(C(=O)Nc2cccc(-c3nc(CNC(=O)c4ccc(F)cc4Cl)c(C)o3)c2)s1 | -9.7% | 14.8%
COc1ccccc1CNC(=O)c1cnn(-c2nccc(-c3cccs3)n2)c1C | -17.1% | 14.8%
COc1ccc(-c2oc3ccccc3c(=O)c2O)cc1 | -10.4% | -5.0%
Cc1[nH]cnc1C[C@H]1CCc2c(C)c3ccccc3n2C1=O | 0.0% | -107.7%
O=c1c(-c2ccc(Cl)cc2)nc2cncnc2n1Cc1ccccc1Cl | -21.9% | 112µM*
COc1cc(CNc2nc(C)c(-c3ccn(C4Cc5ccccc5C4)n3)s2)cc2c1OCO2 | -12.0% | ?
COc1ccc2[nH]cc(CCNc3ncnc4ccc(-c5ccccc5C#N)cc34)c2c1 | -21.3% | 112µM*
CCOC(=O)C[C@H]1c2ccc(C(F)(F)F)cc2S(=O)(=O)N1c1cccc(OC)c1 | 44.7µM* | -49.9%
CC(=O)N[C@@H](CSC/C=C(\C)CCC=C(C)C)C(=O)O | -14.1%[11.4 µM] | -7.8%
CC1CC(=O)NN=C1c1ccc(NCC(C)(C)NCC(O)COc2cc(Cl)ccc2C#N)cc1 (stereo unspecified) | 5.5% | ?
CCC(Oc1ccccc1)C(=O)N[C@@H]1C(=O)N2[C@@H]1SC(C)(C)[C@@H]2C(=O)O (stereo partly specified) | 5.2% | -20.2%
COc1ccccc1CNc1nc(-c2ccc(N(C)C)cc2)nc2ccccc12 | -10.6% | ?
CCCCC[C@H](O)CC(=O)CCc1ccc(O)c(OC)c1 | -28.5%[151 µM] | -9.0%
Cc1cc(/C=C/c2ccnc3ccccc23)ccc1N(C)C | 150.3% | 100µM*
CC(C)C[C@@H](COc1ccccc1)N1CCN(CCc2ccccc2)CCC1=O | 31.6µM* | -12.2%
Cc1cccc2c(Nc3ccc4c(c3)OCO4)nc(CN3CCC(N4CCCCC4)CC3)nc12 | -21.4% | 6.3%
Cc1nc2cnc(Oc3ccccc3)nc2n(Cc2cccs2)c1=O | ? | 24.5%
COc1ccc(-c2c(-c3ccc4c(c3)OCO4)noc2-c2ccsc2)cn1 | ? | -4.9%
OC1(c2ccc3c(c2)CN(Cc2nccs2)CCO3)CCN(c2ccccc2F)CC1 | -20.3% | ?
COc1ccccc1C1CN(Cc2c(C)nc3sccn23)Cc2ccccc2O1 (stereo unspecified) | -14.1% | 13.0%
SMILES | EPAC2 antag | EPAC1 agonist
CCOC(=O)C1=C(COCCN)NC(C)=C(C(=O)OC)C1c1ccccc1Cl (stereo unspecified) | -3.9% | 1.4%
CCCN1CCC(=O)N([C@H](COc2ccccc2)Cc2ccccc2)CC1 | 16.3% | 4.6%
Cc1cccc(CNc2nc(-c3cccc(NS(C)(=O)=O)c3)nc3ccccc23)c1 | -29.4% | ?
CN1CCN(c2ncc3nc(CCc4ccccc4)c(=O)n(Cc4cccs4)c3n2)CC1 | -19.5% | 100µM*
CNC(=O)[C@@H]1C[C@@H](NCc2cccc(Oc3ccccc3)c2)CN1C(C)C | -15.0% | -17.4%
COc1ccc(Oc2ncc3nc(-c4cc(F)cc(F)c4)c(=O)n(CCC#N)c3n2)cc1 | -23.4% | -62.9%
O=c1c(-c2ccccc2)nc2cnc(Nc3ccccc3)nc2n1Cc1cccs1 | 11.0% | 112µM*
CCCCCCCC/C=C\CCCCCCCC(=O)N[C@@H](CO)Cc1ccc(O)cc1 | 20µM* | -58.4%
C1=Cc2ccccc2/C1=C\c1ccc2c(c1)OCO2 | ? | 100µM*
COc1cc(=O)n2c(c1C(=O)N(C)Cc1nccs1)CCN(Cc1cc(C)cc(C)c1)CC2 | 5.5% | -12.7%
O=C(O)[C@@H](O)[C@H](O)[C@H](O)[C@@H](O)C(=O)O (tested in a mixture with another compound) | -10.9% | 5.7%
COc1ncc2nc(-c3cccs3)c(=O)n(Cc3cccs3)c2n1 | -18.3% | ?
COCCn1c(=O)c(-c2cc(F)cc(F)c2)nc2cnc(Nc3cccc(OC)c3)nc21 | 0.2% | 89.1µM*
O=S(=O)(O)c1cc(O)c2c(N=Nc3ccc(Nc4ccccc4)c4c(S(=O)(=O)O)cccc34)cc(S(=O)(=O)O)cc2c1 | ? | 9.4%
O=C1CC[C@@H](C(=O)N[C@H]2C[C@@H]2c2ccccc2)N1 | -10.7% | -5.1%
CCOC(=O)[C@H](CCc1ccccc1)N[C@@H](C)C(=O)N1[C@@H](C(=O)O)C[C@@H]2CCC[C@@H]21 | i | 44.7µM*
C[N+]1(C)[C@@H]2CC(OC(=O)[C@H](CO)c3ccccc3)C[C@H]1[C@H]1O[C@@H]12 (stereo partly specified) | -40.0% | 0.8%
CC(C)C[C@@H](CO)N1CCN(Cc2ccccc2)CCC1=O | ? | -1.8%
O=C1CCN(Cc2ccccc2)CCN1[C@H](COc1ccccc1)Cc1ccccc1 | 79.4µM* | -6.9%
Cc1nc2ccccc2nc1/C=C/c1ccc(N(C)C)cc1 | ? | -52.6%
C=C[C@@](C)(O)CC[C@@H]1[C@@]2(C)CCCC(C)(C)[C@@H]2CC[C@@]1(C)O | ? | -26.9%
CC(C)C[C@@H](COc1ccccc1)N1CCN(Cc2ccccc2)CCC1=O | 17.8µM* | -21.0%
C=C(NC(=O)C(=C)NC(=O)c1csc(C2=N[C@@H]3c4csc(n4)[C@H]4NC(=O)c5csc(n5)[C@H]([C@](C)(O)[C@@H](C)O)NC(=O)[C@H]5CSC(=N5)C(=CC)NC(=O)C([C@@H](C)O)NC(=O)c5csc(n5)[C@]3(CC2)NC(=O)[C@H](C)NC(=O)C(=C)NC(=O)[C@H](C)NC(=O)C([C@@H](C)CC)NC2C=Cc3c([C@H](C)O)cc(nc3C2O)C(=O)O[C@@H]4C)n1)C(N)=O (stereo partly specified) | 0.3%[56.6 µM] | -16.0%
COc1cccc(Nc2ncc3nc(-c4cc(F)cc(F)c4)c(=O)n(C4CC4)c3n2)c1 | -5.9% | 100µM*
COc1ccc2c(c1)OCC(Cc1ccc(OC)c(OC)c1)C2=O (stereo unspecified) | 44.7µM* | ?
SMILES | EPAC2 antag | EPAC1 agonist
COC(=O)[C@@H]1C2CC3c4[nH]c5cc(OC)ccc5c4CCN3CC2C[C@H](OC(=O)c2cc(OC)c(OC)c(OC)c2)C1OC (stereo partly specified) | -21.2% | 100µM*
CCCc1nc(C(C)(C)O)c(C(=O)OCc2oc(=O)oc2C)n1Cc1ccc(-c2ccccc2-c2nn[nH]n2)cc1 | -19.9% | -18.9%
COC(=O)C1=C(C)NC(C)=C(C(=O)OCCSc2ccccc2)[C@@H]1C | ? | 16.8%
CN(C)c1ccc(/C=C/c2c3c(nc4ccccc24)CCCC3)cc1 | 83.9% | 100µM*
Cc1nc2ccccc2nc1CN1CCOc2ccc(C3(O)CCN(c4ccccc4F)CC3)cc2C1 | -14.6% | 0.4%
CNc1cc(OC)c(C(=O)N[C@H]2CCN(Cc3ccccc3)[C@H]2C)cc1Cl | ? | -30.4%
